From paper PMC7862700, “An all-to-all approach to the identification of sequence-specific readers for epigenetic DNA modifications on cytosine” come the findings set out here.

What all share (assay): DAPPL (digital affinity profiling via proximity ligation, sequencing); 10 mM Tris-HCl pH 7.5, 50 mM NaCl, 1 mM DTT, 4% glycerol, room temperature, 30 min; GST-TFs on glutathione beads, 16-mer random dsDNA library, 0.1% formaldehyde crosslink after washing; high values mean tight binding
One test deals with T1, FEV (Homo sapiens, UniProt Q99581 1-238).
T1 sequence: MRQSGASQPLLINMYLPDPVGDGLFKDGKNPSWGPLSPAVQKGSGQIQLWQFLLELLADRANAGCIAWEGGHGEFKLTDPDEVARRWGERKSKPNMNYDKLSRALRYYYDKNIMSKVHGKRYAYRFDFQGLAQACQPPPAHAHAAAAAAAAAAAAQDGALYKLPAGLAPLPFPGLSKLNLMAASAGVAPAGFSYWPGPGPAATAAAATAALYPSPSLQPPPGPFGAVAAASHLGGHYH
As to conditions: protein: recombinant; tags: N-terminal GST; dsDNA, one strand shown. Put shortly: (§1)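 Pools were built from human transcription factors expressed in yeast as GST fusions, captured on glutathione beads and DNA-barcoded, along with a tag-only sample. Incubation with 200 nmole of a 16-mer random double-stranded DNA library lasted 30 min at room temperature in Tris/NaCl/DTT/glycerol buffer, and was followed by washing, 0.1% formaldehyde crosslinking, proximity ligation, PCR amplification and Illumina NextSeq500 sequencing. Binding signal is the quotient of each hexamer's read frequency for a factor and its frequency for the tag-only sample.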

A further test addresses ETV5 (Homo sapiens, UniProt P41161 1-510). The following applies: protein: recombinant; tags: N-terminal GST; dsDNA, one strand shown. The method, boiled down:
as §1

The next test deals with HSF1 (Homo sapiens, UniProt Q00613 1-529). As to conditions: protein: recombinant; tags: N-terminal GST; chain copies: 3; dsDNA, one strand shown. Put shortly: as §1
For the next test, the target named is T2, SPIC (Homo sapiens, UniProt Q8N5J4 1-248).
T2 sequence: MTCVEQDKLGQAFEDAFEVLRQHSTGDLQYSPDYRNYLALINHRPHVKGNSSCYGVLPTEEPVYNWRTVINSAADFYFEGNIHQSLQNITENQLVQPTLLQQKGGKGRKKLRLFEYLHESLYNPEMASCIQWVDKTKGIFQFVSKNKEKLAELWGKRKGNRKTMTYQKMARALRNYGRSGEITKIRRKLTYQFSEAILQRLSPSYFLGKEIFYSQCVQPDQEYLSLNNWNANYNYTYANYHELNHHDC
As to conditions: protein: recombinant; tags: N-terminal GST; dsDNA, one strand shown. Put shortly: as §1

The next test addresses ELF4 (Homo sapiens, UniProt Q99607 1-663). The following applies: protein: recombinant; tags: N-terminal GST; dsDNA, one strand shown. The method, boiled down: as §1
The target in the next test is T3, ELK4 (Homo sapiens, UniProt P28324-2 1-405).
T3 sequence: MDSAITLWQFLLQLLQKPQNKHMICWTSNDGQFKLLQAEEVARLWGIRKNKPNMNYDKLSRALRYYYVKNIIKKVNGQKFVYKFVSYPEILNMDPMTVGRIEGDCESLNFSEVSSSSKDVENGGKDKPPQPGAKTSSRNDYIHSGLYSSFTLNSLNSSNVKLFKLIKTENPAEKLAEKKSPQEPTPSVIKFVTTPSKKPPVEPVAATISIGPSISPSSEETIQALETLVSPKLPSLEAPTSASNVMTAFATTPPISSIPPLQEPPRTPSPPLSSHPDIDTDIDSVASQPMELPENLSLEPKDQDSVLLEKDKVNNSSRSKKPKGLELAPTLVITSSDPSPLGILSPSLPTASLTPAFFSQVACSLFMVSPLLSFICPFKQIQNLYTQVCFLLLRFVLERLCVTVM
The following applies: protein: recombinant; tags: N-terminal GST; dsDNA, one strand shown. The method, boiled down:
as §1

Another test addresses T4, ETV2 (Homo sapiens, UniProt O00321 1-342).
T4 sequence: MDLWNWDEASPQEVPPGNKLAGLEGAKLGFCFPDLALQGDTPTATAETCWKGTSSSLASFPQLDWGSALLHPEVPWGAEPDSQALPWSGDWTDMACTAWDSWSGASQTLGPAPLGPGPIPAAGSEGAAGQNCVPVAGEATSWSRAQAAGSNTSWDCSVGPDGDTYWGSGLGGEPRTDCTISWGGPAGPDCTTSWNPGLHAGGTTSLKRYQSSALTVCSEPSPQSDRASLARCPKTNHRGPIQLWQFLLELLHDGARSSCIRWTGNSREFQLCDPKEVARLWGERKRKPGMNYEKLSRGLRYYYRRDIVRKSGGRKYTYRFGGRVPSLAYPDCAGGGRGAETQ
The following applies: protein: recombinant; tags: N-terminal GST; dsDNA, one strand shown. Put shortly:
as §1

Another test addresses T5, ELF3 (Homo sapiens, UniProt P78545 1-371).
T5 sequence: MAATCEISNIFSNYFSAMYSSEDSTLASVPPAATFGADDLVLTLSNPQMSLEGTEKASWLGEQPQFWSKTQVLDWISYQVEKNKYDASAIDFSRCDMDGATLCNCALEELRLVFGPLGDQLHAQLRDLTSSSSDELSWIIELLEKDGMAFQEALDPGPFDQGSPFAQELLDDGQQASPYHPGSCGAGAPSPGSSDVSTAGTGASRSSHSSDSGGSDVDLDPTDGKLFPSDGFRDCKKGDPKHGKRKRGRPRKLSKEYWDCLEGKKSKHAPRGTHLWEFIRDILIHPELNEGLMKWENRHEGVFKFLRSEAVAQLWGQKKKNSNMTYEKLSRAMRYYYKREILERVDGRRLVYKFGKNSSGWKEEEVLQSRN
As to conditions: protein: recombinant; tags: N-terminal GST; dsDNA, one strand shown. Put shortly:
as §1

The next test addresses CRX (Homo sapiens, UniProt O43186 1-299). The following applies: protein: recombinant; tags: N-terminal GST; dsDNA, one strand shown. The method, boiled down: as §1
The next test addresses ETV1 (Homo sapiens, UniProt P50549 1-477). As to conditions: protein: recombinant; tags: N-terminal GST; dsDNA, one strand shown. The method, boiled down: as §1

CRX, sequence (O43186 whole entry): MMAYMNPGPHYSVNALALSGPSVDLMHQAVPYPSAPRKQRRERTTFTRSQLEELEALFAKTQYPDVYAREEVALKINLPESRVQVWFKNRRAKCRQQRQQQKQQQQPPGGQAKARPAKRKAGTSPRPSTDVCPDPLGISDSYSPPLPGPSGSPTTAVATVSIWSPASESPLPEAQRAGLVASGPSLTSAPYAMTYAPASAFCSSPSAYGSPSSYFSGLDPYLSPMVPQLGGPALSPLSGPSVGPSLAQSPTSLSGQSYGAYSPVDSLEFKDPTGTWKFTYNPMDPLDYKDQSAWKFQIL
ELF4, sequence (Q99607 whole entry): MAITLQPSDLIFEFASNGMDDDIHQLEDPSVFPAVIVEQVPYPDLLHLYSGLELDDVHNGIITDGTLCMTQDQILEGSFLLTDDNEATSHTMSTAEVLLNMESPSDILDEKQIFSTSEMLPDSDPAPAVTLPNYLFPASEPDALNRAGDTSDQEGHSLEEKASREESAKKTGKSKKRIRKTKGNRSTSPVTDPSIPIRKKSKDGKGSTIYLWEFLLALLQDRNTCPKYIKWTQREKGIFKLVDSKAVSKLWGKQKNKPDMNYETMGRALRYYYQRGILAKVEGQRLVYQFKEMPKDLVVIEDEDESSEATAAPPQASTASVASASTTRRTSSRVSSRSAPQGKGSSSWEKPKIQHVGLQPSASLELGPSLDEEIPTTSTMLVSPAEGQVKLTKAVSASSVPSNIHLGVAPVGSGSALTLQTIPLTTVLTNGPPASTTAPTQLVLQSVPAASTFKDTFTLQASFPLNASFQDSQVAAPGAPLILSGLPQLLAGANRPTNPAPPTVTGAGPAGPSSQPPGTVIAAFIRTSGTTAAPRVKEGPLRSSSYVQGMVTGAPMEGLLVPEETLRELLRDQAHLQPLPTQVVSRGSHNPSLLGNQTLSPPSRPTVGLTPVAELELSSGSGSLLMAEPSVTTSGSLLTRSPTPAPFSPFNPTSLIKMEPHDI
HSF1, sequence (Q00613 whole entry): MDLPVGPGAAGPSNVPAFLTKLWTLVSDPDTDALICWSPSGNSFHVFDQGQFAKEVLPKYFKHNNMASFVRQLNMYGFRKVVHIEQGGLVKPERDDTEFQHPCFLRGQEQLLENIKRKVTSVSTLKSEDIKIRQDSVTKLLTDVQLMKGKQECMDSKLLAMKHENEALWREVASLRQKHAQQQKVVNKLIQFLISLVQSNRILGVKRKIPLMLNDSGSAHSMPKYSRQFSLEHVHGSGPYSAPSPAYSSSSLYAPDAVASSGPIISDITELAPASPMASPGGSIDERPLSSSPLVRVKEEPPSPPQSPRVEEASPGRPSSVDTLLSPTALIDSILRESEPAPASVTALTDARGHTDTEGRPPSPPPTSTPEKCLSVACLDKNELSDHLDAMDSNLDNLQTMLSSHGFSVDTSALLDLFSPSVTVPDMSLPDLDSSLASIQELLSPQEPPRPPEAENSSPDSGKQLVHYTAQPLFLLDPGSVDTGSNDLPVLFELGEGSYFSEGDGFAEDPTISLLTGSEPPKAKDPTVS
ETV5, sequence (P41161 whole entry): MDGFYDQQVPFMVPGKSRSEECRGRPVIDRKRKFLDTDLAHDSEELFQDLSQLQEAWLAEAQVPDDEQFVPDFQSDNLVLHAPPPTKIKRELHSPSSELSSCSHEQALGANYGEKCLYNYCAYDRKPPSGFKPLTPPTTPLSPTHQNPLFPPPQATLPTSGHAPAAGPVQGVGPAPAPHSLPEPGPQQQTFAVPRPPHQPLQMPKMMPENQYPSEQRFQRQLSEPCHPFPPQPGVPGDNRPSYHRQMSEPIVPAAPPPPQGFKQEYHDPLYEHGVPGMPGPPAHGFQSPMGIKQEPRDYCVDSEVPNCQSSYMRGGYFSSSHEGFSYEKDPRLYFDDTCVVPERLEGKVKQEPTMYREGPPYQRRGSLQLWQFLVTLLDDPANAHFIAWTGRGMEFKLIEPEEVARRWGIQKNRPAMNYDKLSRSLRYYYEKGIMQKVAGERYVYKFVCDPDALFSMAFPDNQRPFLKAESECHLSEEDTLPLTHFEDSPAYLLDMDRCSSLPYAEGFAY
ETV1, sequence (P50549 whole entry): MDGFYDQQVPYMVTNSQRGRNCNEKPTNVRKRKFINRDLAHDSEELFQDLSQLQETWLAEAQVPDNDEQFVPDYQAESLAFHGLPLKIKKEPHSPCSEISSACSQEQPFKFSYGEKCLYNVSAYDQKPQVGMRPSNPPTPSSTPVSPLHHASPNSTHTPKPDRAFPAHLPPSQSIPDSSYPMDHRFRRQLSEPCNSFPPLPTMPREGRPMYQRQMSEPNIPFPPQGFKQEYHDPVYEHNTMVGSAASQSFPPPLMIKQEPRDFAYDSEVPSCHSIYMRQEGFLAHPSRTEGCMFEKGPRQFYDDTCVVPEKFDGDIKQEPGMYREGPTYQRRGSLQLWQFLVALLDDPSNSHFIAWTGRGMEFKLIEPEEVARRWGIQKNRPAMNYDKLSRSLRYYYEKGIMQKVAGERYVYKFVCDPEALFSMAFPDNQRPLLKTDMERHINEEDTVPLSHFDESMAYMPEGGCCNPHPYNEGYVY

Turning to ATCTCT, the binding signal with FEV was 1.29 fold enrichment (6-mer frequency, TF over GST control); in the test with ETV5, 1.29 fold enrichment (6-mer frequency, TF over GST control); in the test with HSF1 it was 1.63 fold enrichment (6-mer frequency, TF over GST control); with SPIC, 1.45 fold enrichment (6-mer frequency, TF over GST control); with ELF4 it was 1.26 fold enrichment (6-mer frequency, TF over GST control); with ELK4 it was 1.44 fold enrichment (6-mer frequency, TF over GST control). Moreover, the binding signal is 1.33 fold enrichment (6-mer frequency, TF over GST control) in the test with ETV2; 1.26 fold enrichment (6-mer frequency, TF over GST control) with ELF3; 1.85 fold enrichment (6-mer frequency, TF over GST control) with CRX; 1.23 fold enrichment (6-mer frequency, TF over GST control) with ETV1.
Consider AAAATC, for which the binding signal with FEV is 1.19 fold enrichment (6-mer frequency, TF over GST control); with ETV5, 1.19 fold enrichment (6-mer frequency, TF over GST control); with HSF1, 1.51 fold enrichment (6-mer frequency, TF over GST control); with SPIC, 1.07 fold enrichment (6-mer frequency, TF over GST control); with ELF4, 1.23 fold enrichment (6-mer frequency, TF over GST control); with ELK4, 1.05 fold enrichment (6-mer frequency, TF over GST control). In addition, the binding signal is 1.28 fold enrichment (6-mer frequency, TF over GST control) with ETV2; 1.11 fold enrichment (6-mer frequency, TF over GST control) with ELF3; 1.62 fold enrichment (6-mer frequency, TF over GST control) in the test with CRX; 1.12 fold enrichment (6-mer frequency, TF over GST control) with ETV1.
In the case of ACTATA, the binding signal was 1.29 fold enrichment (6-mer frequency, TF over GST control) with FEV; 1.33 fold enrichment (6-mer frequency, TF over GST control) with ETV5; 1.26 fold enrichment (6-mer frequency, TF over GST control) with HSF1; 1.26 fold enrichment (6-mer frequency, TF over GST control) with SPIC; 1.3 fold enrichment (6-mer frequency, TF over GST control) in the test with ELF4; 1.42 fold enrichment (6-mer frequency, TF over GST control) in the test with ELK4. Also, the binding signal was 1.3 fold enrichment (6-mer frequency, TF over GST control) with ETV2; 1.38 fold enrichment (6-mer frequency, TF over GST control) with ELF3; 1.4 fold enrichment (6-mer frequency, TF over GST control) in the test with CRX; 1.26 fold enrichment (6-mer frequency, TF over GST control) with ETV1.
Consider TTGGTT, for which the binding signal with FEV was 1.31 fold enrichment (6-mer frequency, TF over GST control); in the test with ETV5, 1.44 fold enrichment (6-mer frequency, TF over GST control); with HSF1, 1.18 fold enrichment (6-mer frequency, TF over GST control); in the test with SPIC it was 1.47 fold enrichment (6-mer frequency, TF over GST control); with ELF4, 1.42 fold enrichment (6-mer frequency, TF over GST control); in the test with ELK4 it was 1.32 fold enrichment (6-mer frequency, TF over GST control). The binding signal with ETV2 is 1.29 fold enrichment (6-mer frequency, TF over GST control); with ELF3 it was 1.23 fold enrichment (6-mer frequency, TF over GST control); with CRX it was 1.29 fold enrichment (6-mer frequency, TF over GST control); in the test with ETV1, 1.4 fold enrichment (6-mer frequency, TF over GST control).
In the case of CTAGGT, the binding signal with FEV is 1.07 fold enrichment (6-mer frequency, TF over GST control); with ETV5 it was 1.18 fold enrichment (6-mer frequency, TF over GST control); with HSF1, 1.19 fold enrichment (6-mer frequency, TF over GST control); with SPIC, 1.26 fold enrichment (6-mer frequency, TF over GST control); in the test with ELF4 it was 1.12 fold enrichment (6-mer frequency, TF over GST control); with ELK4, 1.18 fold enrichment (6-mer frequency, TF over GST control). Moreover, the binding signal was 1.07 fold enrichment (6-mer frequency, TF over GST control) in the test with ETV2; 1.18 fold enrichment (6-mer frequency, TF over GST control) in the test with ELF3; 1.05 fold enrichment (6-mer frequency, TF over GST control) in the test with CRX; 1.1 fold enrichment (6-mer frequency, TF over GST control) with ETV1.
For the sequence TTAGCT, the binding signal with FEV is 1.2 fold enrichment (6-mer frequency, TF over GST control); with ETV5, 1.2 fold enrichment (6-mer frequency, TF over GST control); in the test with HSF1 it was 1.82 fold enrichment (6-mer frequency, TF over GST control); with SPIC it was 1.16 fold enrichment (6-mer frequency, TF over GST control); in the test with ELF4, 1.28 fold enrichment (6-mer frequency, TF over GST control); with ELK4, 1.24 fold enrichment (6-mer frequency, TF over GST control). In addition, the binding signal in the test with ETV2 is 1.28 fold enrichment (6-mer frequency, TF over GST control); in the test with ELF3 it was 1.18 fold enrichment (6-mer frequency, TF over GST control); with CRX it was 2.63 fold enrichment (6-mer frequency, TF over GST control); in the test with ETV1, 1.2 fold enrichment (6-mer frequency, TF over GST control).
As for AATAAA, the binding signal is 1.22 fold enrichment (6-mer frequency, TF over GST control) with FEV; 1.31 fold enrichment (6-mer frequency, TF over GST control) in the test with ETV5; 1.42 fold enrichment (6-mer frequency, TF over GST control) in the test with HSF1; 1.26 fold enrichment (6-mer frequency, TF over GST control) with SPIC; 1.29 fold enrichment (6-mer frequency, TF over GST control) with ELF4; 1.28 fold enrichment (6-mer frequency, TF over GST control) in the test with ELK4. The binding signal was 1.21 fold enrichment (6-mer frequency, TF over GST control) with ETV2; 1.31 fold enrichment (6-mer frequency, TF over GST control) with ELF3; 1.57 fold enrichment (6-mer frequency, TF over GST control) with CRX; 1.23 fold enrichment (6-mer frequency, TF over GST control) with ETV1.
For the sequence TCTTGT, the binding signal with FEV is 1.52 fold enrichment (6-mer frequency, TF over GST control); in the test with ETV5, 1.49 fold enrichment (6-mer frequency, TF over GST control); with HSF1 it was 1.55 fold enrichment (6-mer frequency, TF over GST control); with SPIC, 1.39 fold enrichment (6-mer frequency, TF over GST control); with ELF4, 1.66 fold enrichment (6-mer frequency, TF over GST control); with ELK4, 1.49 fold enrichment (6-mer frequency, TF over GST control). Besides, the binding signal is 1.4 fold enrichment (6-mer frequency, TF over GST control) with ETV2; 1.55 fold enrichment (6-mer frequency, TF over GST control) with ELF3; 1.48 fold enrichment (6-mer frequency, TF over GST control) in the test with CRX; 1.57 fold enrichment (6-mer frequency, TF over GST control) in the test with ETV1.
